Screening results (PubChem)
CASP6 VEID inh = blocks human caspase-6 cleavage activity | P55212 | purified caspase-6, Z-VEID-R110 cleavage fluorescence | inhibition, % at 12.5 µM | actives 0.53% (n = 350,000) | AID 686996;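 active means mean inhibition across replicates at least about 35%, with every replicate also reaching that limit, limit read from the data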;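 further: 0% = median of neutral control wells and 100% = no fluorescence left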
Target sequence (P55212 24-179 limits assumed): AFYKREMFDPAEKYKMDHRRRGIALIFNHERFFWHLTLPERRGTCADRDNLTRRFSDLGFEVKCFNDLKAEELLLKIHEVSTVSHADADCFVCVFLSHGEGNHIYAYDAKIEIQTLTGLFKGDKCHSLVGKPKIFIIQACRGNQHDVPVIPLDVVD
Target sequence (P55212 194-293 limits assumed): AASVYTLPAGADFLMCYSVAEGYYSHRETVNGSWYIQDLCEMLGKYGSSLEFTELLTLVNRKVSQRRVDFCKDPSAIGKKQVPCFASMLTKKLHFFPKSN
LEDGF integ inh = blocks HIV-1 LEDGF/p75-dependent DNA integration; TR-FRET IN-LEDGF/p75 DNA integration, Eu/Cy5; inhibition, % at 3.7 µM; actives 0.64% (n = 370,000); AID 743269;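 active means inhibition above the screen-wide mean plus 3 SD, cut at about 13% in these data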;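 further: signal is the Cy5 over europium emission ratio at 671 and 618 nm; 0% = plate median of compound wells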
UHRF1 MBD2 ctr = human UHRF1 methylated DNA binding inhibitors | Q96T88 | UHRF1 binding to methylated oligo, TR-FRET | inhibition, % at 4.4 µM | actives 0.75% (n = 370,000) | AID 687016; in the data active means inhibition above about 21%;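 further: UHRF1 SRA domain binding a hemimethylated CpG hairpin DNA probe; 0% = median of test compound wells and 100% = reference inhibitor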
MBD2 DNA inh = blocks human MBD2 binding to methylated DNA; Q9UBB5; TR-FRET, MBD2 binding to methylated oligonucleotide; inhibition, % at 4.4 µM; actives 0.31% (n = 370,000); AID 686964; in the data active means inhibition above about 13%
Target sequence (Q9UBB5 whole entry, looked up): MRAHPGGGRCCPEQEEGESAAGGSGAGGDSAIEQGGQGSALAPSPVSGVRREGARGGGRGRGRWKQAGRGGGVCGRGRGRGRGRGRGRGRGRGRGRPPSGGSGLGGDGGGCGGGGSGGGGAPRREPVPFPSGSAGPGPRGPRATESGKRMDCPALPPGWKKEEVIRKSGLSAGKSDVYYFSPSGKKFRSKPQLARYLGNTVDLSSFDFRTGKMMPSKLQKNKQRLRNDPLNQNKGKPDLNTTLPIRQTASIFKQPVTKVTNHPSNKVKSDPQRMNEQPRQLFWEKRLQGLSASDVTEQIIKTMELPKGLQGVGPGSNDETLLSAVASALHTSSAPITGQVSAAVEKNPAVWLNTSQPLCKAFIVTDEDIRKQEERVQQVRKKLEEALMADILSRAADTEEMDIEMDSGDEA
Active calls of the source: *; . = no result given; ! = not confirmed by another sample. An excerpt weighted towards active compounds, which were near 1.4% of everything screened.

SMILES | CASP6 VEID inh | LEDGF integ inh | UHRF1 MBD2 ctr | MBD2 DNA inh
O=C(O)CCC(=O)Nc1sc2c(c1C(=O)Nc1cccc3ccccc13)CCCCC2 | . | 5.0 | -9.8 | -0.5
CCOC(=O)N(C)C[C@@H]1OCc2ccccc2-c2c(n(C)c3ccccc23)C(=O)N([C@@H](C)CO)C[C@@H]1C | 0.2 | . | . | .
N#C/C(=N/Nc1ccc(OC(F)(F)F)cc1)C(N)=S | 5.5 | -3.6 | 31.0* | 2.8
CN(Cc1ccco1)c1ncnc2ccc(-c3ccoc3)cc12 | 39.5* | 20.4* | 22.2* | 12.8
C[C@@H]1CN([C@@H](C)CO)S(=O)(=O)c2ccc(C#Cc3cccnc3)cc2O[C@H]1CN(C)C | -6.2 | . | . | .
CN1c2ccsc2/C(=N/Nc2ccccc2)CS1(=O)=O | 1.9 | -1.1 | 23.7* | 6.6
COc1ccc(-c2nc3c4ccccc4ccn3c2CC2CCCCC2)cc1OC | -4.0 | 1.9 | 22.6* | 7.1
Cc1noc(C)c1S(=O)(=O)Nc1ccc2c(c1)CC(=O)N([C@H](C)CO)C[C@@H](C)[C@@H](CN(C)C(=O)Nc1cccc3ccccc13)O2 | 3.4 | . | . | .
O=C(N[C@H]1CC[C@@H](CCNC(=O)C2CCC2)O[C@H]1CO)c1ccccn1 | -1.4 | . | . | .
CO[C@H]1CN(C)C(=O)c2cc(NC(C)=O)ccc2OC[C@H](C)N(Cc2ccc(F)cc2)C[C@H]1C | -1.0 | . | . | .
Cc1ccc(S(=O)(=O)c2cc(Nc3ccccc3)ccc2O)cc1 | 15.4 | -2.6 | -2.7 | -1.4
O=C(NCC(c1ccco1)N1CCc2ccccc21)c1cccc([N+](=O)[O-])c1 (configuration not stated) | 63.3* | 0.7 | -1.8 | 5.2
CN=c1scc(C)n1/N=C/c1cc(Br)c(O)c(OC)c1 | 3.0 | -6.2 | -2.0 | 2.4
CCCCCCn1cc(CN2CC(N3CCN(C)CC3)CS2(=O)=O)nn1 (configuration not stated) | -7.9 | -1.1 | 17.4 | 12.2
O=C1CC(c2ccccc2)Oc2cc(O)cc(O)c21 (configuration not stated) | 4.9 | -1.2 | 0.3 | -2.9
COc1ccccc1N1C(=O)Cc2ccccc2C1=O | 48.8* | -4.7 | -3.0 | -0.7
Cc1cccc(C)c1-n1nnnc1C1(C)CCC(=O)N1c1ccc(N2CCOCC2)cc1 (configuration not stated) | 2.9 | 3.6 | 22.6* | 12.2
O=C(NNC(=O)c1cccs1)c1ccc([N+](=O)[O-])cc1 | -0.2 | 3.4 | 20.7* | -0.7
Cc1cc(C(=O)OCC(=O)NCCc2ccc(S(N)(=O)=O)cc2)c2ccccc2n1 | 2.7 | -0.3 | -3.5 | -2.1
COc1ccc(N(C(=O)c2ccco2)C(C(=O)NC2CCCC2)c2ccncc2)cc1OC (configuration not stated) | -1.3 | 1.5 | 23.1* | -6.5
Cc1nnsc1SCCNC(=O)c1c(F)cccc1F | . | -3.1 | 4.3 | -2.5
O=C1CN(C(=O)COC(=O)c2ccc([N+](=O)[O-])o2)c2ccccc2N1 | 39.4* | 1.0 | 4.3 | 1.6
CC(NC(=O)COC(=O)c1ccc([N+](=O)[O-])s1)c1ccccc1 (configuration not stated) | . | 6.1 | 0.5 | -0.5
C/C(=N/NC(=O)CSc1nc2ccccc2n1C)c1ccco1 | -0.1 | 0.6 | 83.0* | -5.2
CCN1CCN(c2c(Cl)cccc2NC(=O)c2ccco2)CC1 | . | 4.8 | 23.2* | 11.2
SMILES | CASP6 VEID inh | LEDGF integ inh | UHRF1 MBD2 ctr | MBD2 DNA inh
Nc1nonc1-c1nc2ccccc2n1CC(=O)N/N=C/c1ccc(-c2ccccc2C(=O)O)o1 | 60.1* | -0.7 | 3.1 | -2.8
O=C(NCc1ccccc1)c1cc(C2CCCN(S(=O)(=O)c3cccc4cccnc34)C2)on1 (configuration not stated) | 0.3 | 1.0 | 0.0 | 0.4
C[C@@H]1CN([C@@H](C)CO)C(=O)c2cc(NC(=O)C3CC3)ccc2O[C@H]1CN(C)Cc1ccc(Cl)c(Cl)c1 | -0.6 | . | . | .
Cc1cccc(NC(=O)CNC(=O)CCc2nc3sc4c(c3c(=O)[nH]2)CCCC4)c1C | 41.3* | 4.8 | 16.5 | 5.8
CCCN(C)C1CN(Cc2cn(Cc3ccc(Cl)cc3)nn2)S(=O)(=O)C1 (configuration not stated) | -3.2 | 6.9 | 12.9 | 0.6
CC(C)NC(=O)N(C)C[C@@H]1Oc2cc(-c3ccncc3)ccc2S(=O)(=O)N([C@@H](C)CO)C[C@H]1C | -1.1 | . | . | .
CCCNC(=O)[C@H]1[C@H](CO)[C@H]2Cn3c(cccc3=O)[C@@H]1N2Cc1ccccc1 | 0.6 | . | . | .
COc1cc(C(F)(F)F)nc2ccc(C#CCOC(=O)Nc3ccccc3)cc12 | -2.0 | -1.2 | 21.1* | 5.2
O=C(Cn1cc(COc2ccc(Br)cc2[N+](=O)[O-])nn1)c1ccc(O)cc1 | 12.6 | -0.7 | 23.9* | 7.7
O=C(Nc1ccc(-c2nc3ncccc3o2)cc1)c1ccc([N+](=O)[O-])o1 | -0.2 | 4.9 | 40.0* | -2.1
Cc1ccc2cc(N)ccc2n1 | 61.5* | -5.6 | -0.6 | -6.8
CCN(CC)CC(O)COc1ccc2c(c1)OCO2 (configuration not stated) | . | 3.5 | -2.5 | 2.8
CC(C)NC(=O)N[C@H]1C=C[C@@H](CC(=O)NCc2ccc(Oc3ccccc3)cc2)O[C@H]1CO | 0.8 | . | . | .
COc1cccc(/C=N/Nc2cc(Cl)nc(C)n2)c1O | -3.2 | 1.6 | -1.1 | -6.1
C[C@H]1CN([C@@H](C)CO)C(=O)c2cc(-c3cccc(F)c3)cnc2O[C@@H]1CN(C)CC1CCOCC1 | -3.1 | . | . | .
Cc1ccc(NC(=O)CN2C(=O)S/C(=C\c3cc(Cl)c(OCC(=O)O)c(Cl)c3)C2=O)cc1 | 38.8* | 3.1 | 1.1 | -2.1
N/C(=N\OC(=O)Cc1cccs1)c1ccccc1 | . | -2.2 | 20.9* | 8.8
CCCCCn1c(=O)[nH]c2cc(C(=O)N3CCN(CC)CC3)ccc2c1=O | . | 3.4 | 25.5* | 12.7
Cn1c(=O)c2c(ncn2CC(=O)OCC(=O)c2ccc(OC(F)F)cc2OC(F)F)n(C)c1=O | 54.6* | -0.7 | -0.4 | -6.7
COc1cc2c(C(F)(F)F)c(-c3ccsc3)oc(=O)c2cc1OC | 0.0 | 1.4 | 20.8* | 7.1
COC(=O)c1ccc(OC(=O)CS(=O)c2ccccc2[N+](=O)[O-])cc1 (configuration not stated) | . | -0.4 | 62.4* | -2.5
COC(=O)[C@@]12C[C@@H](CC(=O)NCC34CC5CC(CC(C5)C3)C4)C(=O)N(Cc3ccco3)C1=CCC(C)(C)C2 | -2.1 | 1.7 | 2.2 | -2.3
Cc1cc(NC(=O)CSc2ccc(-c3ccc4c(c3)OCO4)nn2)no1 | 2.7 | 4.2 | 4.8 | 1.9
COc1ccc(NC(=O)N2CC(=O)N3[C@@H](CO)[C@H](c4ccc(-c5ccccc5)cc4)[C@@H]3C2)cc1 | -4.1 | . | . | .
C[C@@H]1CN([C@H](C)CO)C(=O)c2cccc(NC(=O)Nc3ccc(F)cc3)c2O[C@H]1CN(C)Cc1ccccc1 | -1.4 | . | . | .
Cc1noc(C)c1NC(=O)NCC[C@H]1CC[C@@H](NC(=O)Cc2cccnc2)[C@@H](CO)O1 | -111.9 | . | . | .
O=C(NCCOc1ccccc1Cl)C(=O)c1c[nH]c2ccccc12 | 1.6 | 0.7 | 0.5 | 0.6
COc1ccc(OC)c(CCNC(=O)C2CCN(c3ncnc4c3nc3n4CCCCC3)CC2)c1 | -0.9 | -3.0 | 25.7* | 0.1
